Source: PubChem
LANA-H2B inh – blocks KSHV LANA binding to histone H2A/H2B | cell-free LANA-H2A/H2B peptide, fluorescence polarization | inhibition, % (no concentration beside the values) | actives 0.6% (n = 320,000) | AID 2629; in the data active = inhibition mostly above about 10%, no sharp cut-off; inactive = mostly below about 6.7%
EBNA-1 inhibitor – blocks EBNA-1 binding to DNA; actives 0.34% (n = 300,000); EBNA-1 DNA binding, fluorescence polarization; inhibition, % at 14.8 µM; in the data active = inhibition above about 28%
LYPLA2 inh – LYPLA2 (human) inhibition in PME1 counter-screen; inhibition, % at 5.9 µM; recombinant LYPLA2, FP-Rh probe fluorescence polarization; AID 2177; actives 0.38% (n = 320,000);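 active = inhibition above the screen-wide mean plus 3 SD, limit set per campaign, cut at about 26% in these data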
Target sequence (O95372 whole entry, looked up): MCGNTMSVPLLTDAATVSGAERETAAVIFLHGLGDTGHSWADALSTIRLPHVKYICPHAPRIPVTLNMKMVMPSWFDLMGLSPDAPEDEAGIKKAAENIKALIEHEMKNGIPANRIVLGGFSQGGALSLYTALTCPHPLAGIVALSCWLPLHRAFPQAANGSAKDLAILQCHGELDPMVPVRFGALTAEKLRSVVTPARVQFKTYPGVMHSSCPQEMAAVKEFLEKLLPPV
LYPLA1 counter – blocks human lysophospholipase 1, a PME1 counter-screen; actives 0.16% (n = 320,000); recombinant LYPLA1, FP-Rh probe fluorescence polarization; inhibition, % at 5.9 µM; O75608;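 active = inhibition above the mean of all tested compounds plus 3 SD, set per campaign, cut at about 14% in these data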;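 note: inhibitors block serine hydrolase probe labeling of LYPLA1 so polarization falls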
Target sequence (O75608 whole entry, looked up): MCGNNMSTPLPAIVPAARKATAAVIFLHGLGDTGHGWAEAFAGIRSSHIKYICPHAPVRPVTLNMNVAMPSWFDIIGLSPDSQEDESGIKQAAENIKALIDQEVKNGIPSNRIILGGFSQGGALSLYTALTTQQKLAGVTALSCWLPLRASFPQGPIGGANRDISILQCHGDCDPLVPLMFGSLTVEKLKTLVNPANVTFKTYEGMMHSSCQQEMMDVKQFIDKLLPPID
ZTA DNA inh – counter-screen for EBNA-1 inhibitors: inhibitors of Epstein-Barr virus ZTA; P03206; ZTA-DNA binding, fluorescence polarization; inhibition, % at 11 µM; actives 0.15% (n = 320,000); AID 2234; in the data active = inhibition above about 33%
LYPLA1 conf – counter-screen for PME1 inhibitors: confirmation of human LYPLA1 inhibitors | shares compounds with LYPLA1 counter | recombinant LYPLA1, FP-Rh probe fluorescence polarization | inhibition, % at 5.9 µM | actives 69% (n = 480);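 active = mean inhibition across replicates above the hit cutoff set in the primary screen, cut at about 15% in these data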;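 note: loss of FP-Rh probe labeling of LYPLA1 seen as lower polarization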
LYPLA2 conf – LYPLA2 (human) inhibition, confirmation counter-screen | actives 72% (n = 1,100) | inhibition, % at 5.9 µM | shares compounds with LYPLA2 inh | recombinant LYPLA2, FP-Rh probe fluorescence polarization;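 active = mean inhibition across replicates above the hit cutoff set in the primary screen, cut at about 26% in these data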;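 note: blocked labeling of the enzyme by serine hydrolase FP-Rh probe lowers polarization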
A number is an active result; i = inactive; nt = not tested or not shown. Compounds with a hit are over-represented: about 1.4% of the library has one in this group of screens.

SMILES	LANA-H2B inh	EBNA-1 inhibitor	LYPLA2 inh	LYPLA1 counter	ZTA DNA inh	LYPLA1 conf	LYPLA2 conf
Cc1ccc(NS(=O)(=O)c2cccc(C(=O)N3CCN(c4ncccn4)CC3)c2)cc1	i	nt	49.5	24.0	i	i	i
NS(=O)(=O)c1ccc(CCNC(=O)c2cc([N+](=O)[O-])ccc2N2CCCCC2)cc1	i	i	30.0	78.2	i	77.3	i
CCc1nn(CC(=O)N2CCN(c3ccc(OC)cc3)CC2)c(=O)c2cc3occc3n12	i	i	i	i	i	nt	nt
O=C(NN1CC(C(=O)OCc2ccc(Cl)cc2Cl)CC1=O)c1ccccc1 (stereo unspecified)	i	nt	nt	nt	nt	nt	nt
COc1cccc(C2CC(c3ccccc3Cl)Nc3nc(N)nn32)c1 (stereo unspecified)	i	i	i	i	i	nt	nt
CCOC(=O)c1ccccc1NC(=O)CN1C(=O)NC(C)(CCc2ccccc2)C1=O (stereo unspecified)	i	i	i	i	i	nt	nt
O=C(NCCO)Nc1ccc2nsnc2c1	i	i	i	i	i	nt	nt
Cc1ccc(OCc2cc(C(=O)N3CCC(Oc4cccnc4)CC3)no2)cc1C	i	i	48	38	i	38	38
Cc1c2cc(O)c(=O)cc-2oc2cc(O)c(O)cc12	114.2	i	108.3	94.6	i	94.0	102.0
Cc1ccc(-c2csc(NC(=O)CCCc3cccs3)n2)cc1	i	i	i	i	i	nt	nt
O=[N+]([O-])c1cccc(/C=N/N2CCN(Cc3ccc(Cl)cc3)CC2)c1	i	i	40.9	28.6	i	36.5	53.4
N#C/C(=C\c1ccc(OCc2ccc(C(=O)O)cc2)cc1)C(=O)NCc1ccccc1	i	i	40	i	i	nt	33
COC(=O)c1ccccc1-c1c2ccc(=N)cc-2oc2cc(N)ccc12	192	nt	191	170	i	130	155
Cc1ccc(NC(=O)CN2C(=O)c3ccccc3S2(=O)=O)c(C)c1	i	i	i	i	i	nt	nt
COc1ccc(S(=O)(=O)N(C)CC(=O)N2CCN(c3ccc(F)cc3)CC2)cc1OC	i	i	37	22	i	21	33
CN(C)S(=O)(=O)N1C(=O)c2ccccc2C1=O	i	i	i	i	i	nt	nt
N#Cc1c(N)nc(SCc2ccncc2)c(C#N)c1-c1cccs1	i	i	42	39	i	41	43
CC(=O)c1sc(NC(=O)C2CCN(C(=O)c3ccccc3C)CC2)nc1-c1ccccc1	i	i	27	25	i	32	i
COc1c(/C=N/Nc2ccc(C(=O)O)cc2)c(CCN(C)C(C)=O)cc2c1OCO2	i	i	i	i	i	nt	nt
CCOC(=O)N1CCN(C(=O)COc2cc(=O)n(C)c3ccccc23)CC1	i	i	i	i	i	nt	nt
Cn1c(=O)c(Nc2ccc(Cl)cc2)c2c3c(cccc31)C(=O)c1ccccc1-2	65.6	i	33.3	20.4	i	33.5	i
N#CCN(CC#N)C(=O)C1c2ccccc2Oc2ccccc21	i	i	105.4	87.0	i	i	i
CN(C)c1cc[n+](CC(=O)c2ccc(OC(F)F)cc2)cc1	i	i	i	i	i	nt	nt
COC(=O)CSc1nnc(-c2ccc(S(=O)(=O)N3CCC(C)CC3)cc2)o1	i	i	i	i	i	nt	nt
CC(=O)n1cc(CO)c2ccccc21	i	i	i	i	i	nt	nt
SMILES	LANA-H2B inh	EBNA-1 inhibitor	LYPLA2 inh	LYPLA1 counter	ZTA DNA inh	LYPLA1 conf	LYPLA2 conf
CCCCn1c(N)c(N(CCC(C)C)C(=O)CN2C(=O)C3CCCCC3C2=O)c(=O)[nH]c1=O (stereo unspecified)	i	i	i	i	i	nt	nt
Cc1ccc(C(=O)CSc2nc3cccnc3n2C)cc1	i	i	i	i	i	nt	nt
COc1cc(/C=C(/C#N)C(=O)Nc2ccccc2)ccc1OCc1ccc(C(=O)O)cc1	i	i	i	i	i	nt	nt
O=C(CCCCCN1C(=O)c2ccccc2C1=O)Nc1ccc(S(=O)(=O)N2CCCCC2)cc1	i	i	41.8	26.4	i	29.7	41.5
O=C(COc1ccc2ccccc2c1)NCC(=O)N/N=C/c1ccco1	i	i	30	i	i	nt	i
Nc1ccc(O)c2c1C(=O)c1ccccc1C2=O	i	i	61.6	50.0	36.8	36.4	58.8
